Among all 39,000 compounds or so, about 220 (0.56%) showed activity. The sample holds actives, similar compounds and a random draw of the others, so the mix is not that of the screen. Unmarked numbers belong to inactive results.
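Further: Wild-type cells incubated without shaking, value is the mean of two biological replicates.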

In this test the test system is Escherichia coli K-12 BW25113. In words: relative growth (OD600 normalised to plate interquartile mean) (fraction); higher = less growth inhibition, active = 0.2 or less. Particulars: 50 µM; LB; incubation time: overnight (16-24 h).
As to `Cc1noc(C)c1NC(=O)Nc1ccc2c(c1)C(=O)N([C@H](C)CO)C[C@@H](C)[C@@H](CN(C)C(=O)NC1CCCCC1)OCCCC[C@H](C)O2`, the relative growth is 1.02.

With `CO/N=C(\C(=O)N[C@@H]1C(=O)N2C(C(=O)O)=C(CSc3nnnn3C)CS[C@H]12)c1csc(N)n1`, the relative growth was 0.0456 (active).

On to `CC(C)CC#Cc1ccc2c(c1)O[C@H](CN(C)C(=O)NC1CCCC1)[C@H](C)CN([C@@H](C)CO)S2(=O)=O`, for which the relative growth was 0.997.

Regarding `O=c1[nH]c(=O)n(C2CC(O)C(CO)O2)cc1I` (stereo not drawn), the relative growth is 1.06.

Consider `C[C@@H]1CN([C@@H](C)CO)C(=O)CCCn2nncc2CO[C@@H]1CN(C)S(=O)(=O)c1ccc(Oc2ccccc2)cc1`, for which the relative growth is 1.02.

On to `C[C@@H]1CCCCO[C@@H](CN(C)C(=O)C2CCCCC2)[C@@H](C)CN([C@H](C)CO)C(=O)c2cc(NC(=O)CCC(F)(F)F)ccc2O1`, for which the relative growth is 0.92.

Turning to `CO[C@@]12[C@@H]3N[C@@H]3CN1C1=C(C(=O)C(N)=C(C)C1=O)[C@@H]2COC(N)=O`, the relative growth was 0.0651 (active).

Turning to `Cn1c(=O)[nH]c(=O)c2c1nc(N1CCN(CC(N)=O)CC1)n2C/C=C/c1ccccc1`, the relative growth was 0.988.

For the compound `Clc1ccc2sc(Sc3ccccc3)nc2c1`, the relative growth was 0.985.

In the case of `Cc1cc(C(C)(C)CC(C)(C)C)ccc1OCCOCC[N+](C)(C)Cc1ccccc1.[Cl-]`, the relative growth was 0.0463 (active).

As for `C[C@@H]1CCCCO[C@H](CN(C)Cc2ccccc2)[C@@H](C)CN([C@H](C)CO)C(=O)c2cc(NC(=O)C3CCCCC3)ccc2O1`, the relative growth was 0.995.

For `Cl.NCCCC(=O)O` [gamma-AMINOBUTYRIC ACID HYDROCHLORIDE], the relative growth was 0.905.

Turning to `COC1=C(OC)C(=O)C(CCCCCCCCCC[P+](c2ccccc2)(c2ccccc2)c2ccccc2)=C(C)C1=O`, the relative growth is 0.0727 (active).

As to `C[C@@H]1CCCCO[C@H](CN(C)S(=O)(=O)c2cn(C)cn2)[C@H](C)CN([C@H](C)CO)C(=O)c2cc(NS(C)(=O)=O)ccc2O1`, the relative growth is 1.02.

Regarding `CCC1OC(=O)C(C)C(OC2CC(C)(OC)C(O)C(C)O2)C(C)C(OC2OC(C)CC(N(C)C)C2O)C(C)(OC)CC(C)C(=O)C(C)C(O)C1(C)O` (stereo not drawn), the relative growth is 0.536.

As to `CCCCNc1ccccc1`, the relative growth is 0.996.

As to `C[C@@H]1CN([C@H](C)CO)C(=O)c2cccc(NS(C)(=O)=O)c2O[C@H]1CN(C)C(=O)NC1CCCCC1`, the relative growth is 1.01.

In the case of `CN(C)C(=O)C[C@H]1C=C[C@H](NC(=O)C2CCOCC2)[C@H](CO)O1`, the relative growth was 1.01.

As for `Cc1ccc(S(=O)(=O)Nc2ccc3c(c2)C(=O)N([C@@H](C)CO)C[C@@H](C)[C@@H](CN(C)C(=O)Nc2cccc4ccccc24)OCCCC[C@@H](C)O3)cc1`, the relative growth is 0.998.

Turning to `COc1ccccc1C#Cc1cnc2c(c1)C(=O)N([C@@H](C)CO)C[C@@H](C)[C@@H](CN(C)C(=O)c1ccc3c(c1)OCO3)O2`, the relative growth was 1.03.

Turning to `C[C@@H]1CCCCO[C@H](CN(C)C)[C@H](C)CN([C@@H](C)CO)C(=O)c2cc(NS(=O)(=O)c3cn(C)cn3)ccc2O1`, the relative growth is 0.994.

As for `CN(C)CCC=C1c2ccccc2COc2ccccc21.Cl`, the relative growth was 1.03.

With `CCC1OC(=O)C(C)C(=O)C(C)C(OC2OC(C)CC(N(C)C)C2O)C(C)(OC)CC(C)C(=O)C(C)C2N(CCCCn3cnc(-c4cccnc4)c3)C(=O)OC12C` (stereo not drawn), the relative growth was 0.0499 (active).

In the case of `CS(=O)(=O)c1ccc(C(O)C(CF)NC(=O)C(Cl)Cl)cc1` (stereo not drawn), the relative growth is 0.0463 (active).

As for `C[C@H]1CN([C@@H](C)CO)C(=O)c2cc(-c3ccc(C(=O)N(C)C)cc3)cnc2O[C@H]1CN(C)C(=O)c1ccncc1`, the relative growth is 0.964.

On to `C[C@H]1COc2c(C3(N)CC3)c(F)cc3c(=O)c(C(=O)O)cn1c23`, for which the relative growth is 0.0591 (active).

In the case of `CC1=C(C(=O)O)N2C(=O)[C@@H](NC(=O)[C@H](N)C3=CCC=CC3)[C@H]2SC1`, the relative growth is 1.03.

On to `CO[C@@]1(NC(=O)CSC[C@@H](N)C(=O)O)C(=O)N2C(C(=O)O)=C(CSc3nnnn3C)CS[C@@H]21`, for which the relative growth is 1.

As for `O=C(C[C@@H]1CC[C@H]2[C@@H](COC[C@H](O)CN2C(=O)c2ccccc2F)O1)N1CCN(c2ccccc2)CC1`, the relative growth is 0.976.

Regarding `CN(C)C1C(O)=C(C(N)=O)C(=O)C2(O)C(O)=C3C(=O)c4c(O)ccc(Cl)c4C(O)C3CC12.Cl` (stereo not drawn), the relative growth was 0.0565 (active).

Regarding `COc1ccc(CN(C)C[C@H]2OCCCC[C@H](C)Oc3ccc(NS(=O)(=O)c4ccc(C)cc4)cc3C(=O)N([C@H](C)CO)C[C@@H]2C)cc1`, the relative growth is 1.

`Cc1noc(C)c1S(=O)(=O)Nc1ccc2c(c1)C(=O)N([C@@H](C)CO)C[C@@H](C)[C@@H](CN(C)S(=O)(=O)c1cccs1)O2`: the relative growth is 1.01.

Turning to `Cc1noc(C)c1NC(=O)Nc1ccc2c(c1)C(=O)N([C@H](C)CO)C[C@H](C)[C@@H](CN(C)C(=O)Nc1ccc(F)cc1)OCCCC[C@@H](C)O2`, the relative growth is 0.985.

Regarding `COCC#Cc1cnc2c(c1)C(=O)N([C@H](C)CO)C[C@H](C)[C@@H](CN(C)S(=O)(=O)c1ccccc1)O2`, the relative growth is 1.

Take `Cl.NC1CCN(c2c(F)cc3c(=O)c(C(=O)O)cn(C4CC4)c3c2Cl)C1` (stereo not drawn): the relative growth is 0.0438 (active).

As to `CCCCCCCCCCCCCCCC[N+](C)(C)C`, the relative growth was 0.0755 (active).

In the case of `CC[C@H](C)[C@H](N)C1=N[C@H](C(=O)N[C@@H](CC(C)C)C(=O)N[C@@H]2CCC(=O)[O][Zn][O]C(=O)C[C@H]3NC(=O)[C@H](Cc4c[nH]cn4)NC(=O)[C@@H](Cc4ccccc4)NC(=O)[C@H]([C@@H](C)CC)NC(=O)[C@@H](CCCN)NC(=O)[C@H](CCCCNC(=O)[C@H](CC(N)=O)NC3=O)NC(=O)[C@H]([C@@H](C)CC)NC2=O)CS1`, the relative growth was 0.696.

Take `COc1ccc(S(=O)(=O)N(C)C[C@H]2Oc3ccc(NS(=O)(=O)c4ccc(F)cc4)cc3C(=O)N([C@H](C)CO)C[C@H]2C)cc1`: the relative growth is 1.02.

Take `Cc1ccc(-c2ccc3c(c2)O[C@@H](CN(C)Cc2cncnc2)[C@H](C)CN([C@H](C)CO)S3(=O)=O)cc1`: the relative growth is 1.01.

Take `NC(=O)c1cc(S(N)(=O)=O)ccc1Cl`: the relative growth is 0.993.

As for `O=C1OC(CN2CCOCC2)CN1N=Cc1ccc([N+](=O)[O-])o1` (stereo not drawn), the relative growth is 0.575.

With `O=C(C[C@H]1C[C@H]2c3cc(NC(=O)Cc4ccncc4)ccc3O[C@H]2[C@H](CO)O1)NCCN1CCCCC1`, the relative growth was 1.02.

As to `CN(Cc1ccccc1)C(=O)[C@H](Cc1ccc2ccccc2c1)NC(=O)[C@@H]1CCCN1C(=O)Nc1ccccc1[N+](=O)[O-]`, the relative growth is 1.04.

As to `COc1ccc(-c2cn(CCCNC(=O)[C@H](Cc3ccccc3)NS(=O)(=O)c3ccc(C)cc3)nn2)cc1OC`, the relative growth is 1.02.

As to `CCS(=O)(=O)Nc1ccc2c(c1)C(=O)N(C)[C@@H]1CC[C@@H](CC(=O)NCc3ccc(OC)cc3)O[C@@H]1CO2`, the relative growth was 1.01.

As to `Cc1ccc(S(=O)(=O)N(C)C[C@@H]2Oc3ccc(NS(=O)(=O)c4cccs4)cc3CC(=O)N([C@H](C)CO)C[C@H]2C)cc1`, the relative growth was 1.

Take `C[C@H]1CN([C@@H](C)CO)C(=O)CCCn2cc(nn2)CO[C@@H]1CN(C)S(=O)(=O)c1cccc(C#N)c1`: the relative growth is 0.987.

Regarding `C[C@@H]1CN([C@H](C)CO)C(=O)c2cccc(NC(=O)C3CCOCC3)c2O[C@H]1CN(C)Cc1ccc(-c2ccccc2)cc1`, the relative growth was 1.

`C[C@@H]1CCCCO[C@H](CN(C)C(=O)Nc2ccc(F)cc2)[C@@H](C)CN([C@H](C)CO)C(=O)c2cc(NC(=O)c3ccccc3)ccc2O1`: the relative growth was 1.04.

On to `O=C(NCc1ccccc1)[C@@H]1c2ccccc2C(=O)N(Cc2ccccc2C(F)(F)F)[C@H]1c1ccc(CO)cc1`, for which the relative growth is 1.

On to `CCc1nc2c(OCC(=O)c3ccc(Cl)cc3Cl)cccn2c1N(C)C(=O)COc1ccccc1`, for which the relative growth is 1.02.

Regarding `C/C=C/C1=C(C(=O)O)N2C(=O)[C@@H](NC(=O)[C@H](N)c3ccc(O)cc3)[C@H]2SC1`, the relative growth is 0.876.

Take `O=C(NCO)c1ccc([N+](=O)[O-])cc1`: the relative growth was 1.02.

For the compound `C[C@@H]1CCCCO[C@@H](CN(C)C(=O)C2CCCCC2)[C@H](C)CN([C@H](C)CO)C(=O)c2cc(NS(=O)(=O)c3ccccc3)ccc2O1`, the relative growth was 0.989.

With `C[C@H](CO)N1C[C@H](C)[C@H](CN(C)C(=O)Nc2cccc3ccccc23)Oc2ncc(C#Cc3ccccc3)cc2C1=O`, the relative growth is 0.961.

Consider `C[C@@H]1CN([C@H](C)CO)S(=O)(=O)c2ccc(-c3cccc(C#N)c3)cc2O[C@@H]1CN(C)C(=O)c1cccnc1`, for which the relative growth is 1.01.

Regarding `CCCCCCCCCCCCCCCCOP(=O)([O-])OCC[N+](C)(C)C`, the relative growth is 1.

On to `Cc1cc(C)c(NC(=O)[C@@H](N)Cc2ccccc2)c(Cl)c1`, for which the relative growth was 1.02.

Regarding `C[C@@H]1CCCCO[C@H](CN(C)S(=O)(=O)c2ccccc2)[C@H](C)CN([C@@H](C)CO)C(=O)c2cc(NC(=O)Nc3ccc(C(F)(F)F)cc3)ccc2O1`, the relative growth was 1.

Consider `Cn1nnnc1SCC1=C(C(=O)[O-])N2C(=O)C(NC(=O)C(O)c3ccccc3)C2SC1.[Na+]` (stereo not drawn), for which the relative growth is 0.0463 (active).

As for `C[C@@H]1CN([C@H](C)CO)C(=O)CCCn2nncc2CO[C@H]1CN(C)S(=O)(=O)c1ccc(-c2ccccc2)cc1`, the relative growth was 0.979.

On to `CC(C)CCCC(=O)N[C@@H](CCNCS(=O)(=O)O)C(=O)N[C@H](C(=O)N[C@@H](CCNCS(=O)(=O)O)C(=O)N[C@H]1CCNC(=O)[C@H]([C@@H](C)O)NC(=O)[C@H](CCNCS(=O)(=O)O)NC(=O)[C@H](CCNCS(=O)(=O)O)NC(=O)[C@H](CC(C)C)NC(=O)[C@H](CC(C)C)NC(=O)[C@H](CCNCS(=O)(=O)O)NC1=O)[C@@H](C)O`, for which the relative growth is 0.0299 (active).

With `C[C@@H]1CN([C@H](C)CO)C(=O)c2cc(NC(=O)Cn3cnnn3)ccc2O[C@@H]1CN(C)Cc1ccncc1`, the relative growth is 1.01.

Consider `CC(C)(ON=C(C(=O)NC1C(=O)N2C(C(=O)[O-])=C(C[n+]3ccccc3)CSC12)c1csc(N)n1)C(=O)O` (stereo not drawn), for which the relative growth was 0.0511 (active).

For `CCCN1C[C@@H](C)[C@H](OC)CN(C)C(=O)c2ccc(NS(=O)(=O)c3cn(C)cn3)cc2OC[C@@H]1C`, the relative growth was 1.

`COc1ccc(Cc2nn[nH]n2)cc1`: the relative growth is 1.

On to `CC[C@H](C)C[C@H](C)CCCCCCCCC(=O)N[C@H]1C[C@@H](O)[C@@H](NCCN)NC(=O)[C@@H]2[C@@H](O)CCN2C(=O)[C@H]([C@H](O)CCN)NC(=O)[C@H]([C@H](O)[C@@H](O)c2ccc(O)cc2)NC(=O)[C@@H]2C[C@@H](O)CN2C(=O)[C@H]([C@@H](C)O)NC1=O`, for which the relative growth was 0.173 (active).

`COc1ccc(C#Cc2ccc3c(c2)O[C@@H](CN(C)C(C)=O)[C@@H](C)CN([C@@H](C)CO)S3(=O)=O)cc1`: the relative growth was 1.03.

The values above are taken from the supplement of paper PMC9446081.
